Compound activity as filed in PubChem BioAssay.
VDR inh = Inhibitors of the vitamin D receptor (VDR): qHTS | Vitamin D3 receptor (Homo sapiens), P11473 | VDR-SRC2-3 peptide fluorescence polarization, 2 h | Potency, µM, actives largely listed as inhibitors | actives 0.93% (n = 400,000) | AID 504847, 2011
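Inhibition of the VDR/SRC2-3 peptide interaction is quantified by fluorescence polarization. Compounds (23 nl, pintool) incubate with the reagents for 2 hours at ambient room temperature.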
Tb PGK inh = qHTS Assay to Find Inhibitors of Phosphoglycerate Kinase; Phosphoglycerate kinase, glycosomal (Trypanosoma brucei brucei), P07378; PGK/GAPDH coupled, Kinase-Glo luminescence, 60 min; Potency, µM (titrated, usually from 57.5 µM), most hits filed as inhibitors; actives 0.043% (n = 380,000); note: nearly all actives have a fitted effect of over 60% in size
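Recombinant glycosomal PGK reaction used 1,3-bisphosphoglycerate generated in-well by GAPDH (100nM final) in 100mM TEA pH 7.6, 5mM MgCl2, 0.01% Tween-20. After 60 minutes at room temperature, ATP was read by Kinase-Glo Plus luminescence end-point.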
GLS inhibitor = qHTS for Inhibitors of Glutaminase (GLS); Glutaminase kidney isoform, mitochondrial (Homo sapiens), O94925; GLS enzymatic activity, qHTS titration; Potency, µM (top dose mostly 45.5 µM), actives largely listed as inhibitors; actives 0.21% (n = 410,000); AID 624170, 2012
Target sequence (O94925 whole entry, looked up, canonical isoform): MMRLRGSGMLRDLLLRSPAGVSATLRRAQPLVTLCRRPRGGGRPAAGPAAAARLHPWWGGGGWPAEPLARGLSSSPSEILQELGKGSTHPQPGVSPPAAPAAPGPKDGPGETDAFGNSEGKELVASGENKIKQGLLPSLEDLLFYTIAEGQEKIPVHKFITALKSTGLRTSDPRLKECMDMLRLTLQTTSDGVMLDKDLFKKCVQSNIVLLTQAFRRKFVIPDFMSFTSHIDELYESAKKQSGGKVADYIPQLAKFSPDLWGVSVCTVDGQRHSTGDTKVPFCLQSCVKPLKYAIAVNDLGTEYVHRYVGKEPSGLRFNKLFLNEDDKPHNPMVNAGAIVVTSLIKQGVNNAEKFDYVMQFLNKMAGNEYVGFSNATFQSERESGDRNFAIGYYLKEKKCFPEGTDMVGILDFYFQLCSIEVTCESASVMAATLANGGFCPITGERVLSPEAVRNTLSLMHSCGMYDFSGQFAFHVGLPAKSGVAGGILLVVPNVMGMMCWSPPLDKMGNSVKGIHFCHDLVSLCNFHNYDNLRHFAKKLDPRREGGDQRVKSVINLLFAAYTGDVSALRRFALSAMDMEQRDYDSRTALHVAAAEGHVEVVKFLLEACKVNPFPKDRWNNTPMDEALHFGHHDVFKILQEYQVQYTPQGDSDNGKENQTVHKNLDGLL
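hKGA; 45 mM KH2PO4 pH 8.2 + 0.02% Tween-20; cpd via pin tool; 1 mM Gln soln; GluOx/HRP/Amplex Red; RT 30 min; fluor. t0 & final.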
Pin1 inh = qHTS Assay to Find Inhibitors of Pin1. Peptidyl-prolyl cis-trans isomerase NIMA-interacting 1 (Homo sapiens), Q13526. Pin1 FP peptide displacement, HiFluor488, 10 min. Potency, µM (series often up to 115 µM), most hits filed as inhibitors. actives 0.009% (n = 390,000). AID 504891, 2011; active = well fitted inhibition curve with a large enough effect in the polarisation, with a control signal flat, not every such curve was filed as active; inconclusive = small, poorly fitted or top-dose-only effect, or effect the other way, or a change in a side signal; inactive = no such curve, though single readings can be large or run the other way; the % refers to the polarisation
Tb PFK block = qHTS Assay to Find Inhibitors of T. brucei phosphofructokinase; AID 485367, 2010; ATP-dependent 6-phosphofructokinase (Trypanosoma brucei brucei), O15648; Potency, µM (doses to about 57.5 µM), actives largely listed as inhibitors; actives 0.17% (n = 330,000); T. brucei PFK, ADP-Glo luminescence; note: nearly all actives have a fitted effect of over 60% in size
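Luminescent ADP detection (ADP-Glo, two-step: ATP depletion then ADP-to-ATP conversion for luciferase) reported PFK activity after 45 min room-temperature reaction of 1.25 nM enzyme with 0.5 mM F6P and 0.1 mM ATP at pH 8.0.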
A number is an active result; - = inactive; ? = inconclusive; . = no result given; ! = a repeat was not active; [ ] = dose if it differs, or a comment. This is a sample that favours compounds with a hit; in the whole collection about 1.1% have one here. Unless noted, calls come from the whole dose curve; as a rule, active = well fitted curve in the direction sought with a large enough effect; inconclusive = small, poorly fitted or top-dose-only effect, or another doubt; inactive = no such curve, though single readings can be large; an effect the other way counts as inactive or inconclusive.

SMILES	VDR inh	Tb PGK inh	GLS inhibitor	Pin1 inh	Tb PFK block
O=S(=O)(c1ccc2c(Cl)cccc2c1)N1CCN(c2nc(-c3cccs3)nc3ccccc23)CC1	-	.	.	-	.
O=C(Nc1nc(-c2ccc(Br)cc2)ns1)c1ccc(F)cc1	-	-	-	-	.
O=C(CCc1nnc2n(Cc3ccc(Cl)cc3)c(=O)c3ccccc3n12)N1CCN(c2ccccn2)CC1	-	-	11.2µM	-	-
O=C(c1cc(S(=O)(=O)N2CCOCC2)c(Cl)cc1Cl)N1CCN(S(=O)(=O)c2cccc(F)c2)CC1	-	-	-	-	-
CCCCC1(C)NC(=S)N2N1C(=S)NC2(C)CCCC (stereo unspecified)	79.4µM	-	-	-	-
COc1ccc(/C=N/Nc2nncn2N)cc1Br	22µM	-	?	-	-
Cc1ccc(-c2nnc(SCC(=O)NCCN3C(=O)CSC3=O)n2C)cc1	-	-	-	-	-
O=C(Nc1ncc([N+](=O)[O-])s1)c1cccs1	-	?	-	-	-
O=C(CSc1nc(=O)[nH]c2c1CCCC2)NCc1ccc(Cl)cc1	-	-	-	-	.
FC(F)(F)c1nnc(-c2ccccc2)nc1Sc1ccc(Cl)cc1	71µM	-	-	-	-
C#CCN(CC(=O)OCC)S(=O)(=O)CCNC1CC1	.	.	-	.	.
O=C1c2cccc(O)c2C(=O)c2c(O)cccc21	?	.	-	.	-
COc1cccc(OCCOc2ccc(/C=C3\C(=N)N4N=C(S(C)(=O)=O)SC4=NC3=O)cc2OC)c1	-	-	-	-	-
Cc1c(CCCC(=O)O)sc(N)c1C(=O)c1cccc(C(F)(F)F)c1	89.1µM	-	-	-	.
COc1ccc(OC)c(S(=O)(=O)NC(=O)C2(C)CCN2C(=O)C2(c3ccc(Cl)cc3)CC2)c1 (stereo unspecified)	.	.	-	.	.
Cc1c([N+](=O)[O-])cc(N2C(=O)C=CC2=O)cc1[N+](=O)[O-]	-	-	-	.	.
O=c1c2ccccc2cnn1-c1nc2ccccc2[nH]1	-	10µM	-	-	?
COc1ccc(-c2nc(CCNC(=O)c3c(F)cccc3Cl)cs2)cc1	-	-	-	-	.
COC(=O)CCC(=O)Nc1sc(C)c(C)c1C(N)=O	50.1µM	-	-	-	-
O=C1c2cccnc2C(=O)N1c1cccc([N+](=O)[O-])c1	-	-	-	-	-
CC1CCN(C(c2ccc(F)cc2)c2sc3nc(-c4ccco4)nn3c2O)CC1 (stereo unspecified)	-	-	-	-	.
BrC(=C\c1ccccc1)/C=N/N1CCN(c2ccccc2)CC1	79.4µM	-	-	-	-
O=C(O)c1cc(-c2ccco2)nc2ccc(Br)cc12	20µM!	28.2µM!	7.94µM!	-	-
Cc1ccc(C)c(N=Cc2cc3c(cc2[N+](=O)[O-])OCO3)c1	79µM	-	-	-	-
O=S(=O)(Cc1ccccc1)N(O)c1ccccc1	39.8µM	-	?	-	-
SMILES	VDR inh	Tb PGK inh	GLS inhibitor	Pin1 inh	Tb PFK block
COC(=O)[C@@]1(Cc2ccc(OC)cc2)[C@@H]2C(=CC(=O)[C@H]2CC(=O)C(=O)N(C)C)CN1C(=O)c1ccccc1	79µM	-	-	-	-
COc1ccccc1-n1c(SC)nc2c(sc(=S)n2-c2ccccc2)c1=O	-	-	-	-	-
FC(F)(F)c1ccccc1-c1cncnc1NCCN1CCOCC1	45µM	.	.	.	.
CNC(=O)c1ccc(Nc2nnc(-c3ccc(O)cc3)c3ccccc23)cc1	-	-	?	?	-
O=C1/C(=C\c2ccccc2)CN(C(=O)CCN2CCCCC2)C/C1=C/c1ccccc1	32µM	-	-	-	.
CC1=NOC(=O)/C1=C\c1ccc2c(c1)OCO2	89.1µM	-	-	-	-
O=C1Nc2ccc(Br)cc2/C1=C/C1CC=CCC1 (stereo unspecified)	71µM	-	-	?	-
O=C(O)CNC(=O)c1cccc(C(F)(F)F)c1	-	-	-	-	-
COc1ccc(/C=C\C(=O)CC(O)(c2ccccc2)C(F)(F)F)cc1 (stereo unspecified)	50.1µM	.	-	-	-
Cc1ccc2nc(Cl)c(/C=C/C(=O)c3ccco3)cc2c1	18µM	-	-	-	-
O=C(CN1C(=O)/C(=C/c2ccco2)SC1=S)Nc1ccc(O)c(C(=O)O)c1	-	?	-	.	-
CC(OC(=O)CCN1C(=O)C2CC=CCC2C1=O)C(=O)Nc1ccc(F)cc1 (stereo unspecified)	-	-	-	-	.
CCOC(=O)[C@]12CCC=C1N(Cc1ccco1)C(=O)[C@H](CC(=O)NCC1CCCCC1)C2	.	.	-	.	.
Cc1cccc(Cn2c(SCCN3CCCCC3)nc3c2c(=O)[nH]c(=O)n3C)c1	-	-	-	-	-
O=C(CSc1ncccn1)N/N=C/c1cccc([N+](=O)[O-])c1	-	-	-	-	-
Cc1oc2c(c1C(=O)O)C(=O)c1ccccc1C2=O	-	-	-	-	-
c1ccc(Nc2nc(-c3ccc4c(c3)OCO4)nc3ccccc23)cc1	-	.	.	.	.
CC(C)(C)Cc1nnc(NC(=O)CSc2ccccc2)s1	28.2µM	-	-	-	?
CC(/C=C/C(=O)c1ccc(C)cc1)=C\c1ccccc1	-	-	-	-	-
N#CCCn1c(=O)c(-c2ccc(Cl)cc2)nc2cnc(OCc3ccccc3)nc21	-	.	.	.	.
COc1cc(/C=N/Nc2nncn2N)ccc1OCc1c(C)no[n+]1[O-]	-	-	-	-	-
COc1ccc2c(c1)OC/C(=C\c1ccc(OC)c(O)c1)C2=O	20µM	.	.	.	.
Cc1ccc(S(=O)(=O)Nc2nnc(C(C)(C)C)s2)cc1	-	-	-	-	-
Oc1ccc2ccccc2c1CNc1ccccc1	22.4µM	-	-	-	.
O=C1/C(=C\c2ccc(Cl)c(Cl)c2)CN(C(=O)CCN2CCOCC2)C/C1=C/c1ccc(Cl)c(Cl)c1	3.2µM	-	-	-	.
O=C(/C=C/c1ccc(NC(=O)c2ccccc2-c2ccccc2C(=O)O)cc1)c1ccccc1	20µM	-	-	?	-
COc1cc2sc3cc(NCCCN4CCOCC4)ccc3c(=O)c2cc1OC	-	-	-	?	-
CCN(CC)c1ccc(/C=C2\CCC(/C=N/NC(=O)c3ccc(=O)n(C)c3)=C2N2CCOCC2)cc1	-	-	7.08µM	?	-
